According to PubChem BioAssay (NCI):
The panel holds about 79,000 compounds, 15% with a hit somewhere; the sample as a whole holds those more often. Unmarked numbers belong to inactive results. Activity calls are given as the source filed them. Cut-off read from the data, not from the text of the source: active = growth inhibition above about 70%; inactive = the rest.

Tests used:
[1] = NCI Yeast Anticancer Drug Screen. Data for the rad50 strain (AID 155);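 note: 0% = growth of vehicle-only cultures of the same strain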; conditions: S. cerevisiae rad50 strain growth inhibition, stronger effect = higher value
How it was run: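 DNA repair mutant yeast, compound exposure, growth read-out; inhibition is taken relative to vehicle.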

[2] = NCI Yeast Anticancer Drug Screen. Data for the mec2-1 strain (AID 157); conditions: S. cerevisiae mec2-1 strain, stronger effect = higher value
How it was run: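 Vehicle-treated cultures served as reference for growth inhibition of compound-exposed mec2-1 yeast.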

[3] = NCI Yeast Anticancer Drug Screen. Data for the sgs1 mgt1 strain (AID 161);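 note: 0% = growth of cultures given vehicle only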; conditions: S. cerevisiae sgs1 mgt1 strain, stronger effect = higher value
How it was run: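 Mutant yeast exposed to compound; growth scored against vehicle-only wells.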

[4] = NCI Yeast Anticancer Drug Screen. Data for the cln2 rad14 strain (AID 165);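 note: 0% = growth equal to vehicle treated cultures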; conditions: S. cerevisiae cln2 rad14 strain, stronger effect = higher value
How it was run: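 Each compound was tested on cln2 rad14 yeast. Inhibition of growth was calculated against vehicle-exposed controls.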

[5] = NCI Yeast Anticancer Drug Screen. Data for the bub3 strain (AID 167); conditions: S. cerevisiae bub3 mutant strain, stronger effect = higher value
How it was run: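 In this screen, a yeast mutant lacking normal mitotic checkpoint function is challenged with compound. Relative growth versus vehicle gives the inhibition value.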

[6] = NCI Yeast Anticancer Drug Screen. Data for the mlh1 rad18 strain (AID 175); conditions: S. cerevisiae mlh1 rad18 strain growth inhibition, stronger effect = higher value
How it was run: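 Vehicle-treated cultures served as the reference for growth inhibition in a yeast strain carrying DNA damage repair alterations exposed to each compound.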

[7] = at 5.0 µM (retest, dose inferred, filed as 0.5)
[8] = at 50.0 µM (retest, dose inferred, filed as 5.0)

Structure (SMILES)	growth inhibition [1, 7]	growth inhibition [1, 8]	growth inhibition ([1]; at 50.0 µM)	growth inhibition [2, 7]	growth inhibition [2, 8]	growth inhibition ([2]; at 50.0 µM)	growth inhibition [3, 7]	growth inhibition [3, 8]	growth inhibition ([3]; at 50.0 µM)	growth inhibition [4, 7] [%]	growth inhibition [4, 8]	growth inhibition ([4]; at 50.0 µM)	growth inhibition [5, 7] [%]	growth inhibition [5, 8]	growth inhibition ([5]; at 50.0 µM)	growth inhibition [6, 7]	growth inhibition [6, 8]	growth inhibition ([6]; at 50.0 µM)
Clc1ccc(/C=N\Nc2ccccc2)c(Cl)c1	4%	99% (active)	76.8% (active)	1%	99% (active)	44.9%	-1%	98% (active)	30.1%	2	86% (active)	-6.9%	-2	99% (active)	31.7%	1%	99% (active)	66.4%
CCOC(=O)c1ccc(N(CCC(O)CN=[N+]=[N-])S(=O)(=O)c2ccc(C)cc2)cc1 (configuration not stated)	9%	66%	57%	11%	23%	19.4%	18%	63%	53.4%	0	3%	40.6%	-4	49%	5.9%	29%	84% (active)	55.1%
O=C1Nc2c(Cl)cc(Cl)cc2/C1=N/N=C/c1ccco1	24%	84% (active)	52.6%	26%	83% (active)	53.4%	28%	68%	67.3%	28	74% (active)	63.2%	21	83% (active)	55.4%	37%	94% (active)	89.2% (active)
CC1=CCC[C@@H]2C1(C)CCC(C)[C@@]2(C)CC1=CC(=O)C=CC1=O (some centres not stated)	18%	95% (active)	86.1% (active)	27%	96% (active)	89.2% (active)	52%	95% (active)	88.8% (active)	-12	92% (active)	85.5% (active)	14	93% (active)	86.8% (active)	40%	92% (active)	87% (active)
COC(=O)Cc1cn[nH]c1C(=O)OC	-147%	8%	9.2%	-51%	-45%	0.7%	-65%	-48%	1.7%	-66	-52%	29.6%	-68	-54%	-15.2%	-117%	-94%	9.75%
Cc1cc(NCCCCCCCCNc2cc(C)nc3cc(N(C)C)ccc23)c2ccc(N(C)C)cc2n1	18%	95% (active)	84.9% (active)	18%	97% (active)	90.5% (active)	53%	97% (active)	26.5%	24	97% (active)	18.4%	57	97% (active)	32.1%	17%	96% (active)	-17.5%
C/C(=N\NC(=S)Nc1ccc(S(N)(=O)=O)cc1)c1ccccn1	33%	64%	63.5%	25%	65%	42.8%	34%	84% (active)	28.9%	20	67%	24.5%	41	84% (active)	37.6%	39%	70% (active)	64%
O=C1C=C(Cl)C(=O)C(Cl)=C1Cl	-14%	99% (active)	99.2% (active)	11%	99% (active)	99.3% (active)	12%	99% (active)	99.2% (active)	-25	91% (active)	98.7% (active)	8	99% (active)	99% (active)	3%	99% (active)	98.8% (active)
O=C(Nc1ccc2c(c1)Cc1cc([N+](=O)[O-])c(F)cc1-2)C(F)(F)F	13%	4%	5.25%	1%	2%	49.2%	3%	-20%	6.55%	0	7%	-2.1%	-3	0%	-4.35%	3%	3%	28.5%
CN(C)CCSCCN1c2ccccc2Sc2ccc(Cl)cc21	-5%	99% (active)	57.5%	-2%	99% (active)	99.7% (active)	-16%	99% (active)	98.6% (active)	-8	99% (active)	99% (active)	4	99% (active)	99.2% (active)	5%	99% (active)	99.5% (active)
CCCCCCSc1nc2ccc(N=Cc3ccccc3O)cc2s1	90% (active)	89% (active)	81.8% (active)	83% (active)	91% (active)	55.2%	93% (active)	88% (active)	70.3% (active)	58	65%	48%	55	86% (active)	15.2%	86% (active)	88% (active)	80.1% (active)
Cc1ccc(Nc2nc(C)c(C(=O)C/C(=N\NC(N)=S)C(=O)Nc3ccc(Cl)cc3C)s2)cc1	-6%	19%	71.5% (active)	-12%	-3%	17.2%	-3%	11%	82.3% (active)	-8	10%	34.6%	-19	5%	33%	12%	-9%	57.1%
Nc1ccccc1C(=O)/C=C/c1ccccc1	19%	73% (active)	98.8% (active)	4%	57%	99% (active)	-2%	70% (active)	94.6% (active)	-23	27%	80.1% (active)	11	73% (active)	99.2% (active)	21%	84% (active)	96.8% (active)
CCCCCCC(C)OC(=O)c1ccccc1C(=O)O (configuration not stated)	7%	17%	11.5%	-11%	10%	0.2%	-6%	16%	17.9%	6	31%	63.5%	-3	9%	13.3%	-13%	12%	14.8%
c1ccc(CSc2nnc(SCc3ccccc3)c3[nH]cnc23)cc1	-3%	33%	61.4%	-7%	38%	46.9%	-1%	45%	46.1%	-4	23%	56%	-3	45%	50.1%	-6%	34%	11.9%
C=Nc1ccc2ccccc2c1Cc1c(O)ccc2ccccc12	7%	99% (active)	97.2% (active)	12%	99% (active)	97.2% (active)	8%	99% (active)	97.4% (active)	-8	99% (active)	96.5% (active)	1	99% (active)	97.5% (active)	11%	99% (active)	96.7% (active)
CCC(c1ccc(OC)cc1)C(CC)c1ccc(O)c(CN(C)C)c1 (configuration not stated)	-2%	39%	60.1%	0%	38%	27.1%	-4%	86% (active)	72.9% (active)	-1	41%	38.3%	4	50%	49%	3%	84% (active)	83.5% (active)
O=c1ccc2nc3ccccc3sc-2c1	-13%	98% (active)	95.4% (active)	22%	98% (active)	8.1%	5%	98% (active)	76.8% (active)	-6	98% (active)	49.8%	7	98% (active)	92.1% (active)	4%	98% (active)	95.5% (active)
CCOC(=O)C1(C#N)C(c2ccccc2)C1(C#N)C#N (configuration not stated)	18%	85% (active)	97.9% (active)	29%	96% (active)	99.3% (active)	31%	34%	98.5% (active)	9	76% (active)	97.8% (active)	14	92% (active)	97.4% (active)	42%	98% (active)	98.8% (active)
